# The whole screen tested about 110,000 compounds, of which about 610 (0.55%) were called active. A call without a number means that no potency is given here. Another 3% or so got no clear call; they are omitted. This excerpt belongs to a sample that is enriched for actives. Values without a mark were called inactive. Calls come from the whole dose curve; as a rule, active = well fitted inhibition curve with a large enough effect; inconclusive = small, poorly fitted or top-dose-only effect; inactive = no such curve, though single readings can be large or run the other way.
# Target: Polyunsaturated fatty acid lipoxygenase ALOX15B (Homo sapiens) (UniProt O15296)
# Sequence (O15296 whole entry, looked up): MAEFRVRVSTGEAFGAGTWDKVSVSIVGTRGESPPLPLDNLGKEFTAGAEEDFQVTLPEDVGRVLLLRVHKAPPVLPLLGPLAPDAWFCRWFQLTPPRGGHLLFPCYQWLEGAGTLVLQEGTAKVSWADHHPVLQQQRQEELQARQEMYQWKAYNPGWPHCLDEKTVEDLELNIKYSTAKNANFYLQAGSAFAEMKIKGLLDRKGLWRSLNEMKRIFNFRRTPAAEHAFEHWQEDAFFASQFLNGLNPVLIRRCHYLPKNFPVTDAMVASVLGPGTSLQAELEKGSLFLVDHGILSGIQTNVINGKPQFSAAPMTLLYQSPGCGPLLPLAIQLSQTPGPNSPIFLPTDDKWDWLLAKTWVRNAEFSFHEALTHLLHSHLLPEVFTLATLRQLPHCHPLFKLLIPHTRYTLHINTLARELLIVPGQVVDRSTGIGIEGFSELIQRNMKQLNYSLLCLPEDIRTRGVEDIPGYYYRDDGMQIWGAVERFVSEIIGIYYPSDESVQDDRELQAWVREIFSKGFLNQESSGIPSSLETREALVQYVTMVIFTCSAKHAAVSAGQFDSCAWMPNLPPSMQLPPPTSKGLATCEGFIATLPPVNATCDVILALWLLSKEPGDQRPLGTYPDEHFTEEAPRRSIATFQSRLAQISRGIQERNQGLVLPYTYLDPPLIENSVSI
# Assay: qHTS Assay for Inhibitors of 15-hLO-2 (15-human lipoxygenase 2); note: nearly all actives have a fitted effect of over 60% in size
# Conditions: purified 15hLO-2, xylenol orange hydroperoxide absorbance; series mostly up to 57.1 µM
# Procedure, shortened: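 Purified human 15hLO-2 (50 nM) preincubated 15 min with compound, then 45 uM arachidonic acid for 90 min at RT in 25 mM Hepes pH 7.5, 0.01% Triton X-100. Hydroperoxide detected by Fe-xylenol orange; 573/405 nm absorbance ratio.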
# Potency is the fitted concentration of half-maximal effect.
Structure (SMILES),"activity change, negative = inhibition",Potency
O=C1Nc2ccccc2C12Nc1ccccc1S2 (stereo not drawn),,7.94 µM (active)
O=C1OCCN1C(=O)[C@H]1[C@H](c2ccc(F)cc2)C(c2ccccc2)=NN1c1ccc(Br)cc1,-15.7% [at 0.0915 µM],
Cc1ccc(-c2csc(NC(=O)c3cccs3)n2)cc1,inactive,
CCOC(=O)C1=C(C)c2ccccc2OC1(C)C(=O)OCC (stereo not drawn),0.734% [at 0.0915 µM],
COc1ccc(-c2nnc(SC(C)C#N)o2)cc1 (stereo not drawn),inactive,
COc1ccc(C)cc1N(C)C(=O)c1coc(=O)c2ccccc12,inactive,
O=C(OC1CCCCC1=O)c1cccc(S(=O)(=O)NCc2ccccc2)c1 (stereo not drawn),inactive,
Cc1ccc(NC2(C#N)C(=O)Nc3ccccc32)cc1 (stereo not drawn),inactive,
O=S1(=O)CCN(Cc2ccccc2Cl)CC1,inactive,
Cc1ccc(S(=O)(=O)N2CCC(=O)N([C@H](COCc3ccccc3)Cc3ccccc3)CC2)cc1,6.39% [at 0.0915 µM],
Cc1c(O)c(Br)c(C)c(O)c1Br (tested in a mixture with another compound),,2 µM (active)
CC(C)NC(=O)C(=O)NCCN1CCN(S(=O)(=O)c2ccc(Cl)cc2)CC1,inactive,
Cn1ccs/c1=N\S(=O)(=O)c1ccc(C(C)(C)C)cc1,inactive,
Cc1ccc(CNC(=O)CCNC(=O)Cn2ccc3ccccc3c2=O)cc1,inactive,
Cc1cccc(-c2cc(=O)c3cc(C)ccc3o2)c1,inactive,
O=C1CSC2=NCN(c3ccccc3)CN12,inactive,
COc1ccccc1NC(=O)[C@H](COCc1ccccc1)NC(=O)OC(C)(C)C,inactive,
COC(=O)CSc1snnc1-c1ccc(Cl)c(Cl)c1,inactive,
CC(=O)N1CCN(c2ccc(NCc3ccc(C(C)C)cc3)cc2)CC1,,12.6 µM (active)
C=CCSc1nc(Cc2ccc(Cl)cc2)nc2ccccc12,inactive,
CC(C)(CNC(=O)c1cc(=O)[nH]c2ccccc12)N1CCOCC1,inactive,
COc1ccccc1N=C(C)C1=C(O)COC1=O,inactive,
COCC(C)NC(=O)c1ccc(-n2nc(C(F)(F)F)cc2-c2cccs2)cc1 (stereo not drawn),inactive,

Structure (SMILES),"activity change, negative = inhibition",Potency
CC(C)CCSc1ncnc2c1oc1nc3c(cc12)COC(C)(C)C3,inactive,
CC(C)c1ccc(N2CCN(C(=O)c3ccccc3NC(=O)/C=C(\C(=O)O)c3ccccc3)CC2)cc1,inactive,
O=c1onc(-c2cccs2)n1Cc1ccccc1,inactive,
CC1CCc2c(c3ccccc3[nH]c2=O)O1 (stereo not drawn),inactive,
Cc1nc(NC2=NC(C(=O)Nc3ccc(Cl)cc3)CC(=O)N2)nc2ccccc12 (stereo not drawn),inactive,
O=c1c2ccccc2nc2n1C(CSCc1ccccc1)CS2 (stereo not drawn),inactive,
COc1ccc(-c2cc3nc(C)c(CCC(=O)NC(C)CCc4ccco4)c(C)n3n2)c(OC)c1 (stereo not drawn),inactive,
Cc1nnc(NC(=O)CCCOc2ccccc2)s1,inactive,
CCOC(=O)C1=C(C)c2ccccc2OC1C(=O)OCC (stereo not drawn),-11.3% [at 0.0915 µM],
COC(=O)CNC(=O)c1ccccc1F,inactive,
COc1cc(C(=O)N2CCOCC2)cc(OC)c1OC,5.48% [at 0.0915 µM],
Cc1ccc(C(=O)OC2=CC(=O)CC(C)(C)C2)cc1,-18% [at 11.4 µM],
O=C(NCc1ccco1)c1ccc(Cn2c(=O)c3sccc3n(Cc3ccc(F)cc3)c2=O)cc1,inactive,
O=C(Nc1ccc(Sc2ccc(Br)cc2)cc1)c1ccco1,inactive,
Cc1cccc([C@H]2[C@@H]3C=CC[C@@H](C)[C@@H]3C(=O)N2Cc2ccccc2)c1,-6.63% [at 0.0915 µM],
O=C1OCCN1C(=O)[C@H]1[C@H](c2ccccc2)C(c2ccc(F)cc2)=NN1c1ccccc1,-26.1% [at 0.0915 µM],
S=C(NCc1cccs1)Nc1ccc(Cl)cc1,inactive,
Cc1ccccc1-c1ccc(C(=O)O)s1,-3.34% [at 0.0915 µM],
Cc1ccccc1OCC(=O)NCC(=O)OCC(=O)c1ccc2ccccc2c1,inactive,
COc1cc(OC)c2c(c1)OC(=O)CC2c1cc(OC)c(OC)c(OC)c1 (stereo not drawn),-2.71% [at 0.0915 µM],
O=C(O)c1cc2ccccc2c(=O)s1,inactive,
COc1ccc(OC)c(Nc2nc(-c3ccc(O)c(O)c3)cs2)c1,,12.6 µM (active)
Cc1ccc(-c2csc(NC(=O)Cc3cccs3)n2)cc1C,inactive,

Structure (SMILES),"activity change, negative = inhibition",Potency
COc1ccc(-c2nnc(SC(=O)N3c4ccccc4Sc4ccccc43)o2)cc1,,10 µM (active)
COC(=O)c1cc(NC(=O)CC2C(=O)NCCN2C(=O)c2ccc(F)cc2)cc(C(=O)OC)c1 (stereo not drawn),inactive,
COc1ccc(CN2CCCCC2C)cc1OC (stereo not drawn),inactive,
Cc1ccc(CNC(=O)CCNS(=O)(=O)c2cccc3nonc23)cc1,inactive,
c1cnc(Nc2nc(-c3ccc4ccccc4c3)cs2)nc1,inactive,
C#CCN(N(C)c1ncc(C(F)(F)F)cc1Cl)S(=O)(=O)c1ccc2ccccc2c1,inactive,
CCOC(=O)C1=C(C)Nc2sc(C(=O)c3ccc(Br)cc3)c(N)c2C1c1ccc(C(=O)OC)cc1 (stereo not drawn),inactive,
CC1O[C@@H](Oc2c(-c3ccc(O)c(O)c3)oc3cc(O)cc(O)c3c2=O)C(O)C(O)C1O (stereo partly drawn),inactive,
CCn1c(O)c2ccc(C(=O)N=NC(=O)c3cccnc3)cc2c1O,inactive,
CC1CCCCC1NC(=O)C1CCCN1S(=O)(=O)c1cccc2nsnc12 (stereo not drawn),inactive,
CC(C)NS(=O)(=O)c1ccc(NC(=O)C2CCCCC2)cc1,inactive,
Cn1nc(-c2ccccc2)c(-c2nc(-c3ccc(Cl)cc3)no2)c1Cl,inactive,
Cc1c(Br)cc(C(=O)N2CCCCCC2)c(C)c1C,inactive,
Cc1cc2oc(=O)cc(-c3ccccc3)c2c(C)c1-c1ccc(OC(F)(F)F)cc1,-5.36% [at 0.0915 µM],
COc1cc(OC)cc(C(=O)NC(=S)N2CCN(c3ccc(C(F)(F)F)cc3[N+](=O)[O-])CC2)c1,inactive,
CCCCN1C(=O)/C(=C2/C=CC=CN2C)SC1=S,inactive,
COc1ccc(C)cc1NC(=O)CCS(=O)(=O)c1cccc2nonc12,inactive,
COc1ccc(CN2CN(C(C)C)CSC2=S)cc1,,5.01 µM (active)
CNC(=O)c1nnc(Cc2ccc(Cl)cc2)o1,inactive,
CCn1c(-c2ccoc2C)n[nH]c1=S,inactive,
C=CCNC(=S)NNc1ncnc2sc3c(c12)CC(C)(C)OC3,inactive,
COc1ccc(SCc2noc(C(=O)NCC3CCCO3)c2C(=O)O)cc1 (stereo not drawn),inactive,
